# In PubChem BioAssay (NCATS):
# Results filed as inconclusive are left out. Where a call stands in place of a potency, no number is given. Activity calls are given as the source filed them. Calls follow the shape of the dose curve; as a rule, active = well fitted curve in the direction sought with a large enough effect; inconclusive = small, poorly fitted or top-dose-only effect, or another doubt; inactive = no such curve, though single readings can be large; an effect the other way counts as inactive or inconclusive.
# Tests used:
# [1] = biological target: Aldehyde dehydrogenase, mitochondrial (Homo sapiens) (UniProt P05091); assay: qHTS for Inhibitors of the Aldehyde Dehydrogenase Family (ALDH2) Primary screen (AID 2061308); conditions: ALDH2 enzyme inhibition qHTS, 1536-well; series mostly up to 56 µM; also: nearly all actives have a fitted effect of over 55% in size
# [2] = biological target: Retinaldehyde dehydrogenase 3 (Homo sapiens) (UniProt P47895); assay: qHTS for Inhibitors of the Aldehyde Dehydrogenase Family (ALDH1A3) Primary screen (AID 2061315); conditions: ALDH inhibition qHTS; series mostly up to 56 µM
Structure (SMILES),Potency [1],Potency [2]
CC1(C)CC[C@]2(C(=O)O)CC[C@]3(C)C(=CCC4[C@@]5(C)C[C@@H](O)[C@H](O)[C@@](C)(CO)C5CC[C@]43C)C2C1 (some centres undefined),inactive,inactive
O=C1CCCC2=C1C(c1cccnc1)N=C(Nc1nc3ccccc3o1)N2 (centres undefined),inactive,inactive
O=S(=O)(Nc1cccc2ccccc12)c1ccc(NCc2ccc(Br)cc2O)cc1,inactive,inactive
CCOc1ccc(C(=O)Oc2ccc(-c3nc4ccccc4[nH]3)cc2)cc1[N+](=O)[O-],inactive,inactive
O=S(=O)(NCCCCCNS(=O)(=O)c1c(F)cccc1F)c1ccc2c(c1)OCCO2,inactive,inactive
CC(C)(C)n1nc(Cc2cccc3ccccc23)c2c(N)ncnc21,inactive,inactive
FC(F)(F)c1cccc(Nc2ccc(CNc3nc(-c4ccccc4C(F)(F)F)nc4ccccc34)cc2)c1,inactive,inactive
